Most compounds without a hit are left out; they make up all but 3.1% or so of the library.
ELG1 repair inh: qHTS screen for small molecules that inhibit ELG1-dependent DNA repair in human embryonic kidney (HEK293T) cells expressing luciferase-tagged ELG1; Potency, µM (highest dose often 46.1 µM), actives largely listed as inhibitors; HEK293T ELG1-luciferase reporter, luminescence, 16 h; DNA damage induced by 5-fluorouridine; 2.3% of 330,000 active; note: nearly all actives have a fitted effect of over 55% in size
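HEK293T cells expressing luciferase-tagged ELG1 (2,000/well) received 5-Fluorouridine plus compound or DMSO for 16 hr at 37 °C. Luciferase was read by ONE-Glo luminescence after 30 min at room temperature.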
Nrf2 activator: qHTS of Nrf2 Activators; AREc32 ARE-luciferase reporter (MCF7-derived line), luminescence, 24 h; Potency, µM (highest dose often 46.1 µM), actives largely listed as activators; 0.31% of 410,000 active; AID 624171, 2012; note: nearly all actives have a fitted effect of over 65% in size
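ARE activation measured as luciferase luminescence (Steady-Glo, 30 min RT) in AREc32_Fluc cells after 24 hr compound exposure at 37 deg C, 5% CO2; cells seeded overnight at 1000/well in OPTI-MEM, 5% FBS.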
IL-2 act: qHTS of IL-2 Activators. IL-2 activation reporter assay, cell-based qHTS; stimulated with anti-CD3/CD4/CD28 beads; in transgenic mouse T cells. activation, % (series mostly up to about 46 µM). 0.065% of 360,000 active; in the data active = activation above about 50%; inconclusive = mostly about 30% to 49%
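Unstimulated transgenic mouse T cells; 60-min compound exposure; bead-based TCR/CD4/CD28 stimulation; 18 h culture, 37 degrees C; dual fluorescence (EGFP, DsRed) plate cytometry.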
BRCA1 expr act: qHTS Assay to Identify Small Molecule Activators of BRCA1 Expression; Potency, µM (highest dose often 46.1 µM), hits mostly activators; AID 624202, 2012; 1.1% of 380,000 active; MCF7-BRCA1-FFLuc reporter, luminescence, 48 h; response scale: scaled: vehicle 0%, 10 µM genistein 100%; note: nearly all actives have a fitted effect of over 80% in size
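Reporter cells (MCF7, BRCA1 promoter-firefly luciferase) received library compounds across a concentration series for 48 h. End-point luminescence was measured and concentration-effect curves derived after normalization.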
Numbers stand for hits; [ ] = dose if it differs, or a comment. Unless noted, calls come from the whole dose curve; as a rule, active = well fitted curve in the direction sought with a large enough effect; inconclusive = small, poorly fitted or top-dose-only effect, or another doubt; inactive = no such curve, though single readings can be large; an effect the other way counts as inactive or inconclusive.

`CC(=O)Cn1cnc2c(cnn2-c2ccc(C)c(C)c2)c1=O` gave ELG1 repair inh inconclusive, Nrf2 activator inactive, IL-2 act inactive and BRCA1 expr act 5µM.
For O=C(Nc1ncccc1O)c1ccc(NS(=O)(=O)c2ccc3[nH]c(=O)[nH]c3c2)cc1 the results were ELG1 repair inh inactive, Nrf2 activator inconclusive, IL-2 act inactive and BRCA1 expr act inactive.
For N/C(Cc1cccs1)=N\OC(=O)COc1ccc(Br)cc1Cl the results were ELG1 repair inh inconclusive, Nrf2 activator inactive, IL-2 act inactive and BRCA1 expr act inconclusive.
For CCOC(=O)C1CCN(C(=O)c2cc3cc(C)ccc3[nH]2)CC1 the results were ELG1 repair inh inconclusive, Nrf2 activator inactive, IL-2 act inactive and BRCA1 expr act 2.8µM.
`O=C(/C=C/c1cccc(O)c1)c1ccc(N2CCOCC2)cc1` gave ELG1 repair inh inconclusive, Nrf2 activator 14.1µM, IL-2 act inactive and BRCA1 expr act inactive.
For Cc1nc2oc3c(NCc4ccccc4)ncnc3c2c2c1COC(C)(C)C2 the results were ELG1 repair inh 7.3µM, Nrf2 activator inactive, IL-2 act inactive and BRCA1 expr act inactive[1.84 µM].
C=CCOC(=O)C(C#N)c1nc2ccccc2nc1N1CCN(Cc2ccccc2)CC1 (stereo unspecified) was read as ELG1 repair inh inconclusive, Nrf2 activator inactive, IL-2 act inactive and BRCA1 expr act inactive.
`C#CCn1c(C)cc(C)c(S(=O)(=O)c2ccccc2)c1=O` gave ELG1 repair inh inconclusive, Nrf2 activator inactive, IL-2 act inactive and BRCA1 expr act 13µM.
For COc1ccccc1NC(=O)C1=C(C)Nc2c(C(=O)Nc3ccc(F)cc3)cnn2C1c1ccc(Cl)cc1 (stereo unspecified) the results were Nrf2 activator inactive.
Screening Cc1ccc(CCNC(=O)c2cn(C)c3ccc(S(=O)(=O)N4CCCCC4)cc3c2=O)cc1 returned Nrf2 activator inactive.
Screening Cc1ccccc1CN1CC2=C(CCN(Cc3ccccc3)C2=O)N2CCN=C12 returned Nrf2 activator inactive, IL-2 act inactive and BRCA1 expr act inactive.
Screening COc1ccc(-c2csc(NC(=O)CSc3nc(C)cs3)n2)cc1 returned Nrf2 activator inactive, IL-2 act inactive and BRCA1 expr act 13µM.
O=c1[nH]c(CN2CCN(c3ccc(O)cc3)CC2)nc2scc(-c3ccc(Cl)cc3)c12 was read as ELG1 repair inh inconclusive, Nrf2 activator inactive, IL-2 act inactive and BRCA1 expr act inactive.
Nc1ncnc2c1C1(CCCCC1)Cc1ccccc1-2 was read as ELG1 repair inh 10µM, Nrf2 activator inactive, IL-2 act inactive and BRCA1 expr act inactive.
`C=CCOC(=O)C(C#N)c1nc2ccccc2nc1N1CCN(c2ccccc2OC)CC1` (stereo unspecified) gave ELG1 repair inh 13µM, Nrf2 activator inactive, IL-2 act inactive and BRCA1 expr act inactive.
Screening O=C(NCc1ccccn1)Nc1cccc(Cl)c1 returned ELG1 repair inh inconclusive, Nrf2 activator inactive, IL-2 act inactive and BRCA1 expr act 13µM.
Screening CCOc1ccc(C(=O)NC(C(=O)NCC2CCCO2)C(C)C)cc1 (stereo unspecified) returned ELG1 repair inh 23µM, Nrf2 activator inactive, IL-2 act inactive and BRCA1 expr act inactive.
For CCC(Cn1nnc2ccccc2c1=O)NC(=O)Nc1cc(Cl)ccc1OC (stereo unspecified) the results were Nrf2 activator inactive and BRCA1 expr act inactive.
`COc1cc2oc(=O)cc(-c3ccc(-c4ccc(CO)cc4)cc3)c2c(OC)c1OC` gave ELG1 repair inh 5.8µM, Nrf2 activator inactive, IL-2 act inactive and BRCA1 expr act inactive.
O=C(Nc1cccc(NC(=O)c2ccco2)c1)c1ccc([N+](=O)[O-])cc1 was read as ELG1 repair inh 12µM, Nrf2 activator inactive, IL-2 act inactive and BRCA1 expr act inactive.
Screening CC(/C=N/NC(=O)CSc1nc2ccccc2n1C)=C\c1ccco1 returned ELG1 repair inh inactive, Nrf2 activator 13µM, IL-2 act inactive and BRCA1 expr act inactive.
For Cc1ccc(CNC(=O)CNS(=O)(=O)c2cccs2)cc1 the results were Nrf2 activator inactive and BRCA1 expr act inactive.
`CCCCOc1cccc(C(=O)N(Cc2sccc2C)C2CCS(=O)(=O)C2)c1` (stereo unspecified) gave Nrf2 activator inactive.
Cc1ccc(NC(=O)c2cnc(N3CCN(c4ccccn4)CC3)c3ccccc23)c(Br)c1 was read as ELG1 repair inh inconclusive, Nrf2 activator inactive, IL-2 act inactive and BRCA1 expr act inactive.
Cc1cc(C)cc(NC(=O)C(CC(C)C)NC(=O)C2CCCCC2)c1 (stereo unspecified) was read as Nrf2 activator inactive.
For Cc1c(CCC(=O)O)c(=O)n2c([nH]c3ccccc32)c1C#N the results were ELG1 repair inh inactive, Nrf2 activator inactive, IL-2 act inactive and BRCA1 expr act inactive.
`O=C(O)CCCCCn1c(O)c(C=C2N=c3ccccc3=N2)sc1=S` gave ELG1 repair inh inconclusive, Nrf2 activator inconclusive, IL-2 act inactive and BRCA1 expr act inactive.
O=C(NCc1cccnc1)/C(=C\c1ccc(-c2ccc(Br)cc2)o1)S(=O)(=O)c1ccccc1 was read as ELG1 repair inh 21µM, Nrf2 activator inconclusive, IL-2 act inactive and BRCA1 expr act inactive.
For CCOn1c(=O)c(=O)n(OCc2ccccc2)c2ccccc21 the results were ELG1 repair inh inactive, Nrf2 activator 22.4µM, IL-2 act inactive and BRCA1 expr act inactive.
`COc1ccc(N2C(=O)CS(=O)(=O)C23C(=O)N(Cc2ccc(F)cc2)c2ccc(C)cc23)cc1` (stereo unspecified) gave Nrf2 activator inactive and BRCA1 expr act inactive.
Screening CC(C)(C)C(=O)Nc1ccc(C(=O)NCc2cccnc2)cc1 returned Nrf2 activator inactive, IL-2 act inactive and BRCA1 expr act inactive.
`CCOc1ccccc1NC(=O)CSc1nc2ccccc2c2nc(CCn3cncc3C)nn12` gave Nrf2 activator inactive.
COc1ccc(-n2c(-c3ccc(Br)cc3)c[n+]3c2CCC3)cc1 was read as ELG1 repair inh 1.8µM, Nrf2 activator inactive, IL-2 act inactive and BRCA1 expr act inactive.
Screening COc1ccc(CC(=O)Nc2nc(-c3ccncc3)cs2)cc1 returned ELG1 repair inh 18µM, Nrf2 activator inactive, IL-2 act inactive and BRCA1 expr act inactive.
Screening Cc1cccc2cc(CN(Cc3cccs3)Cc3nnnn3Cc3ccccc3)c(=O)[nH]c12 returned ELG1 repair inh 18µM, Nrf2 activator inactive, IL-2 act inactive and BRCA1 expr act inactive.
COc1ccc(NC(=O)N(C)C[C@H]2Oc3c(NC(=O)Nc4ccc(C(F)(F)F)cc4)cccc3C(=O)N([C@H](C)CO)C[C@@H]2C)cc1 was read as ELG1 repair inh inconclusive, Nrf2 activator inactive, IL-2 act inactive and BRCA1 expr act inactive.
Screening CC(Oc1ccc(Cl)cc1Cl)C(=O)Nc1ccncc1 (stereo unspecified) returned ELG1 repair inh 5.8µM, Nrf2 activator inactive, IL-2 act inactive and BRCA1 expr act inactive.
